# Assay results as given in ChEMBL document CHEMBL3988442, “University of Dundee, Small-Polar-MMV Screening Library” (2021).
# For some of these results: Potency and affinity values are given separately.
# Tests used:
# Parameters in all cases: scale not given: direction of the effect not stated beside the values
# [1] = target: Protein translocase subunit SecA (Escherichia coli (strain K12)) (UniProt P10408); assay: Assay to Identify E. coli SecA ATPase Inhibitors; assay type: functional; conditions: 30 µM
# Chain of Protein translocase subunit SecA (Escherichia coli (strain K12)) (P10408 whole entry): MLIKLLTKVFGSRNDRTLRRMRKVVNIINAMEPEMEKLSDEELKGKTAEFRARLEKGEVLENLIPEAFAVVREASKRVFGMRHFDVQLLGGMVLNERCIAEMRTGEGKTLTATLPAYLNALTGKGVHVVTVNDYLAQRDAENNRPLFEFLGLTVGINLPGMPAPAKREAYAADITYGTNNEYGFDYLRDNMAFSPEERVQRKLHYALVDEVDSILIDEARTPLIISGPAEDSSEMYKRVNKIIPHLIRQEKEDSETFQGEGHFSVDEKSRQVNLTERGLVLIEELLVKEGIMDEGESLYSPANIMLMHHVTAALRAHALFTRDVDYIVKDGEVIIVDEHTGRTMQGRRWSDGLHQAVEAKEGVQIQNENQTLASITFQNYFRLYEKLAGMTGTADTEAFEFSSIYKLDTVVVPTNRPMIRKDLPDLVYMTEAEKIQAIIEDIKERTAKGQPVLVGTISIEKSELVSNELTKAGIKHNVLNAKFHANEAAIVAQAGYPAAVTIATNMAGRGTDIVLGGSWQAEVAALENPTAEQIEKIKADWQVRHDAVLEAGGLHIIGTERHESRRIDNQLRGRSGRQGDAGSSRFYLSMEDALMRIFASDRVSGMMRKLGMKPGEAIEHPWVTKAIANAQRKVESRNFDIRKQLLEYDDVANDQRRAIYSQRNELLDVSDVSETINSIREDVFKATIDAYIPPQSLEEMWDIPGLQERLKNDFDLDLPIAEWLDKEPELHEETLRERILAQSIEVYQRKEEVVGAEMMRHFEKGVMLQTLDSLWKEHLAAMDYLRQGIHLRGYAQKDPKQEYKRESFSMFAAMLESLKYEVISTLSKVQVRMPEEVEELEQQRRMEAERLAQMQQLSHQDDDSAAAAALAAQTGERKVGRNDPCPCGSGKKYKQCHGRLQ
# [2] = target: T1, Ubiquitin-activating enzyme e1, putative (Leishmania donovani (strain BPK282A1)) (UniProt E9BSI1); assay: Leishmania donovani Ubiquitin Activating Enzyme (LdE1); assay type: functional; conditions: 30 µM
# T1 sequence (whole entry): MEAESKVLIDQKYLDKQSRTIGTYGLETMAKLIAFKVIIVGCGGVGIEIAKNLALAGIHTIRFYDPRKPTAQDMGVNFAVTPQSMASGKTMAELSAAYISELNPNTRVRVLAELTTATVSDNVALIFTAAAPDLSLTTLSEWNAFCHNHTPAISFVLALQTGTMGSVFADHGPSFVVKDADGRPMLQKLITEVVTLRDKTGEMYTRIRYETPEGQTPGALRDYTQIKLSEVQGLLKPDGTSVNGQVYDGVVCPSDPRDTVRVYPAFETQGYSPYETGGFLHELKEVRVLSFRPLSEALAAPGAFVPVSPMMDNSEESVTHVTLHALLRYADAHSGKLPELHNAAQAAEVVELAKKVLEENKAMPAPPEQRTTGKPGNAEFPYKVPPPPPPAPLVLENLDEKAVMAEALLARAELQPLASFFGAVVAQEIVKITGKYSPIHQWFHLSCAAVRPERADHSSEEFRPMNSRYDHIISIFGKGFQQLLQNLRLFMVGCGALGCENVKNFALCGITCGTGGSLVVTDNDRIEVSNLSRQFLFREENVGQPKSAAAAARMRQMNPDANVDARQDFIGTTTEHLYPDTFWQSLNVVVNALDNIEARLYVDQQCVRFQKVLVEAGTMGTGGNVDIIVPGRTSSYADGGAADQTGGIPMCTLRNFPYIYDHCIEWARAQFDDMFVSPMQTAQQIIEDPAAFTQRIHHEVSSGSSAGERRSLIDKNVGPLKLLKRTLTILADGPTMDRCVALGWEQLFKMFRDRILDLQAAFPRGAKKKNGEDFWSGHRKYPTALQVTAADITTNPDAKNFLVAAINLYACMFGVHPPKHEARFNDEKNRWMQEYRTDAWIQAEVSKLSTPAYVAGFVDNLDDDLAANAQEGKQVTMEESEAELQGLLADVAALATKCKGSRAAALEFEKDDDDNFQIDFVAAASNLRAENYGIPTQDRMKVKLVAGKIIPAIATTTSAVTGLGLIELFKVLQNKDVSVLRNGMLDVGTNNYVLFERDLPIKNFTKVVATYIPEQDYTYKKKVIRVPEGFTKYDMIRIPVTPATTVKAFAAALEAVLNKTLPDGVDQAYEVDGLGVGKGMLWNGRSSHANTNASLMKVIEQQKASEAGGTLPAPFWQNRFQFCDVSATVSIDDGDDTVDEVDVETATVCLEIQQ
# [3] = target: AMP-activated protein kinase, AMPK (Homo sapiens) (UniProt P54646+O43741+P54619+Q9UGJ0+Q9Y478+Q13131+Q9UGI9); assay: AMP-dependent Kinase enzyme assay. An in vitro enzyme assay that detects ADP turnover that is directly proportional to AMPK activity. This uses naive AMPK that is activated during the assay with MK-8722; assay type: functional; conditions: 30 µM
# [4] = target: Sialic acid-binding Ig-like lectin 9 (Homo sapiens) (UniProt Q9Y336); assay: Hs-Siglec9 ALPHAscreen SOP 20170721; conditions: 10 µM
# Chain of Sialic acid-binding Ig-like lectin 9 (Homo sapiens) (Q9Y336 whole entry): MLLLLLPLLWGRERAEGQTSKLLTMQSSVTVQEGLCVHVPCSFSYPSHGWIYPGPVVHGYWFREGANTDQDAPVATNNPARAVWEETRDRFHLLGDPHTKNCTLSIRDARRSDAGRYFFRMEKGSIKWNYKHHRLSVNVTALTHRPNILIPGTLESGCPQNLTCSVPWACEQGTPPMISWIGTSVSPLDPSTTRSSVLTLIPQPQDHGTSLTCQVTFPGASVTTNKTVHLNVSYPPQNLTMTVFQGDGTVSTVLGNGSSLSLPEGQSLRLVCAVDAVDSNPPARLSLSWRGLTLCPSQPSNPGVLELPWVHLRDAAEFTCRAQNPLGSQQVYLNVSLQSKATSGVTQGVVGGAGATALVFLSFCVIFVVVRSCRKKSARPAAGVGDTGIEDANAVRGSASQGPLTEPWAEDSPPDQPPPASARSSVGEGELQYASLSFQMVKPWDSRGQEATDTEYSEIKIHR
# [5] = tested on: Trypanosoma cruzi; assay: Trypanosoma cruzi phosphomannomutase and mannose-1-phosphate guanylyltransferase assay; assay type: functional; conditions: 10 µM
# [6] = target: T2, Arginase-2, mitochondrial (Homo sapiens) (UniProt P78540); assay: in vitro enzyme assay to detect the production of urea directly proportional to the activity of Arginase II; assay type: functional; conditions: 33.3 µM; note: in the data most compounds retested in dose-response had high values
# T2 sequence (whole entry): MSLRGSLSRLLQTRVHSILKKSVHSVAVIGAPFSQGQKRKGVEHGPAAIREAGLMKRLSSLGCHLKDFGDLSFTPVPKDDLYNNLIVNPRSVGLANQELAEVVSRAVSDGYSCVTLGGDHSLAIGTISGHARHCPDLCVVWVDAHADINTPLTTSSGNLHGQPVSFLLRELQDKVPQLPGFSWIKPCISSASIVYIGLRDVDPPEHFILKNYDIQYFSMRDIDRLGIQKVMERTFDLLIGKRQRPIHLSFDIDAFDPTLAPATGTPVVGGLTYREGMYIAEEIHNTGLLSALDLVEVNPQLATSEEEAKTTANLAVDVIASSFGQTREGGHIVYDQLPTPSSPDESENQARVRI
# [7] = target: T3, Proteasome subunit beta (Trypanosoma cruzi) (UniProt O96673); assay: Trypanosoma cruzi proteasome chymotrypsin-like activity (TcProtChymo) assay.; note: in the data most compounds retested in dose-response had high values; assay type: functional; conditions: 9.37 µM
# T3 sequence (whole entry): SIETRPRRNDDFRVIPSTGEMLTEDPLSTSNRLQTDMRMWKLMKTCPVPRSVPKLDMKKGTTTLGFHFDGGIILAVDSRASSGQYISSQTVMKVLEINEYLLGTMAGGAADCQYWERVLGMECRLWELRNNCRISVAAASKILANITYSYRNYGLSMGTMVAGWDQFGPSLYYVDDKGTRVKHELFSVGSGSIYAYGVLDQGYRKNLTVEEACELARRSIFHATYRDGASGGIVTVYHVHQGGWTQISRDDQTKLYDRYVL
# [8] = organism: Homo sapiens; assay: To identify inhibition of the IFN signalling (Jak-Stat) pathway via expression of an eGFP reporter gene under the control of an IFN-stimulated response element (ISRE) containing MxA promoter.; assay type: functional; conditions: 30 µM
# [9] = target: T4, Tyrosyl-tRNA synthetase, putative (Trypanosoma cruzi (strain CL Brener)) (UniProt Q4DSP6); assay: Trypanosoma cruzi tyrosyl tRNA synthetase (TcYRS) _High Tyrosine SOP; assay type: functional; conditions: 30 µM; note: in the data most compounds retested in dose-response had high values
# T4 sequence (whole entry): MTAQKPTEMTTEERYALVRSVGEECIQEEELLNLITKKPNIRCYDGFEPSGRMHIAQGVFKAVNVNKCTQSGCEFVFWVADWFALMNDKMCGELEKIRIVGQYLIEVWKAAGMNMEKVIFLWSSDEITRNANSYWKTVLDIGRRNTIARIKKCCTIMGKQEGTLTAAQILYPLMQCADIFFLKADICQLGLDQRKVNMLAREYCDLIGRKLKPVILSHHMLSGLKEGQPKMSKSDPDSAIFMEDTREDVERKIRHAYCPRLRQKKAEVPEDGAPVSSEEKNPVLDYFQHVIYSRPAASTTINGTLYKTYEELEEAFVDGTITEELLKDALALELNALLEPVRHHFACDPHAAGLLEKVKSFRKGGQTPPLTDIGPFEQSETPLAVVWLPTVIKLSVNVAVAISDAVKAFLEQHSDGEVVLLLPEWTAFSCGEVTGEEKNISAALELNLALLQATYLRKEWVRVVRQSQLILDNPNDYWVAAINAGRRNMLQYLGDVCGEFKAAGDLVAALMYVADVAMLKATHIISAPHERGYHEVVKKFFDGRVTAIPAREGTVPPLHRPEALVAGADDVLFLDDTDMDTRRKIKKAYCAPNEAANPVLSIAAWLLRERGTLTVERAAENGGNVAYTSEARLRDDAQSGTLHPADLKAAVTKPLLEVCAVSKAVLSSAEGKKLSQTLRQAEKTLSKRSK
# [10] = target: T4, Tyrosyl-tRNA synthetase, putative (Trypanosoma cruzi (strain CL Brener)); assay: Trypanosoma cruzi tyrosyl tRNA synthetase (TcYRS) SOP; assay type: functional; conditions: 30 µM
# [11] = target: Chromo domain-containing protein 1 (Saccharomyces cerevisiae (strain ATCC 204508 / S288c) (Baker's yeast)) (UniProt P32657); assay: ScCHD-1 Enzyme Inhibition Assay; assay type: functional; conditions: 30 µM; note: in the data most compounds retested in dose-response had high values
# Chain of Chromo domain-containing protein 1 (Saccharomyces cerevisiae (strain ATCC 204508 / S288c) (Baker's yeast)) (P32657 whole entry, the tested form may be a part): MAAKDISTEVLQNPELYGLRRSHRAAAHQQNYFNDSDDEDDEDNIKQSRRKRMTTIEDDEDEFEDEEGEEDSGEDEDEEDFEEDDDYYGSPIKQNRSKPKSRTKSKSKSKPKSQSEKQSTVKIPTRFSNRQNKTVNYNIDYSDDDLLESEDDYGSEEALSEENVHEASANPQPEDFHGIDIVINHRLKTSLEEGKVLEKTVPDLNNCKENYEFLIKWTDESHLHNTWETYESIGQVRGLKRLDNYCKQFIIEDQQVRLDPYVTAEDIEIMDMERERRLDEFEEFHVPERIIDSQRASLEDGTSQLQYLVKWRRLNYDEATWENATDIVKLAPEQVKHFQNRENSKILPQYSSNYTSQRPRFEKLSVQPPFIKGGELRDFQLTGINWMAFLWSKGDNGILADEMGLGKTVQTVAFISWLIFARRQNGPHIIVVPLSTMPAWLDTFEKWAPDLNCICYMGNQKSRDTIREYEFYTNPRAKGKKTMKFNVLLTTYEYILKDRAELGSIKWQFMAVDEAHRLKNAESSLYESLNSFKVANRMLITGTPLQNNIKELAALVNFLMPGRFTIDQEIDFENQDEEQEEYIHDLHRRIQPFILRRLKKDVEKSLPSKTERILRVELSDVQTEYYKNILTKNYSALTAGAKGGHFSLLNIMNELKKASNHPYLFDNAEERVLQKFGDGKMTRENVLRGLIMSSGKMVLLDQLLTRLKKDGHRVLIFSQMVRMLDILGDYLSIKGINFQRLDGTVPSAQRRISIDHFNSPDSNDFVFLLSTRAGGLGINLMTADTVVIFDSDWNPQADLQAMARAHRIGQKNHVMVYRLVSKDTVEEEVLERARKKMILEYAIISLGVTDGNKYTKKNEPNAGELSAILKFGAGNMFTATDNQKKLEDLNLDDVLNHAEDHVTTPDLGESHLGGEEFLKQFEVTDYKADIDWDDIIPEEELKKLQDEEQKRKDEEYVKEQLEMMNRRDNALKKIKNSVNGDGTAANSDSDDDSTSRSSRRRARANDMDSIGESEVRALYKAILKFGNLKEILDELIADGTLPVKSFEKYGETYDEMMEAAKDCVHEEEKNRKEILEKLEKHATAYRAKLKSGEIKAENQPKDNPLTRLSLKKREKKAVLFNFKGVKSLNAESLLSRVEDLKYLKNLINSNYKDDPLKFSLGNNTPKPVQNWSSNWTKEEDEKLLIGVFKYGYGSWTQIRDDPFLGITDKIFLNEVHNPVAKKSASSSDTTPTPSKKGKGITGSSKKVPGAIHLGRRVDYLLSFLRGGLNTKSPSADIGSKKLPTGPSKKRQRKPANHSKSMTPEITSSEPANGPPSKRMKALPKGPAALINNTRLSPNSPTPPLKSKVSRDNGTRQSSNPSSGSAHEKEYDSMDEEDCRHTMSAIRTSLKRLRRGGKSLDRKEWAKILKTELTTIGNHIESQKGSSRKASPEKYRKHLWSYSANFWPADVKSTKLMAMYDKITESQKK
SMILES,Percent Effect [1],Percent Effect [2],Percent Effect [3],Percent Effect [4],Percent Effect [5],Percent Effect [6],Percent Effect [7],Percent Effect [8],Percent Effect [9],Percent Effect [10],Percent Effect [11]
CC(=O)N1CC(=O)N(c2ccccc2)CC12CCN(Cc1cccs1)C2 (configuration not stated),-0.462%,16%,-5.96%,8.98%,2.51%,-36.4%,7.69%,-11.1%,5.21%,27.5%,-7.74%
CC(=O)NCc1ccc(C(=O)N2CCCC2c2cnn(C)c2)o1 (configuration not stated),-4.23%,-2.63%,-0.621%,3.5%,-0.467%,3.24%,6.51%,-0.0723%,-0.493%,-1.24%,2.06%
O=C1CCCN1Cc1ncn2c1CN(C(=O)c1cccc(F)c1)CCC2,-0.833%,16.2%,-2.98%,12%,3.42%,20.6%,13.3%,17.8%,8.6%,16.1%,-12.8%
Cc1ccccc1[C@@H]1CN(C(=O)c2ccc3[nH]nnc3c2)C[C@H]1C(=O)O,-4.25%,-11%,4.06%,1.72%,-5.75%,0.399%,8.65%,2.78%,3.12%,3.7%,2.93%
Cc1nc(N2CCN(C(=O)c3ccccc3)CC2)c2c(n1)c(C)nn2C,-0.87%,12%,3.25%,0%,-0.393%,-12.8%,12.9%,25.6%,6.35%,10.3%,-10.1%
Cc1ccoc1C(=O)N1CC[C@H]2OCC[C@@]2(COCc2ccncc2)C1,-0.155%,15.6%,3.21%,3.48%,2.07%,7.1%,17.2%,23.7%,7.41%,16.7%,-9.72%
O=C(NCCOc1ccc(F)c(F)c1)NCc1ccncc1,-1.97%,5.41%,0.439%,-1.88%,-2.32%,-2.86%,11.2%,14.5%,-0.529%,4.88%,-2.73%
N#Cc1cccnc1N1CCC2(CCCN(C3CCOCC3)C2=O)C1 (configuration not stated),-3.31%,5.48%,0.329%,1.41%,2.58%,-3.99%,8.82%,7.98%,1.04%,1.24%,-4.64%
COc1ccc(CN2CCC3(CC2)CCN(c2ncccn2)CC3)cc1,-2.42%,2.7%,0.552%,4.9%,5.57%,8.6%,1.29%,-26.6%,0%,5.13%,6.6%
Cc1nc(C)n(CC2CCCN(Cc3nnc(C(C)(C)C)o3)C2)n1 (configuration not stated),-3.5%,10.5%,5.56%,-2.35%,5.55%,0%,7.77%,-1.74%,2.13%,5.2%,-3.94%
CC(C)CC(=O)N1CC[C@@H]2[C@H](CC1)N(S(C)(=O)=O)CCS2(=O)=O,-4.61%,18.9%,-5.46%,-1.46%,5.66%,25.8%,14.1%,6.42%,5.94%,13.4%,-6.08%
Cc1cc(S(=O)(=O)N2CCCc3cc(F)cc(F)c32)sc1C(=O)O,-9.52%,-2.67%,2.83%,0.801%,-6.33%,-2.6%,9.59%,7.51%,-14.8%,-18.5%,-5.34%
O=C(CCc1cscn1)N1CCCC(c2ccn[nH]2)C1 (configuration not stated),-3.73%,-5.2%,4.11%,6.88%,-2.62%,1.07%,5.91%,15.7%,2.91%,0%,-3.79%
CCN(Cc1ccc2c(c1)OCO2)C(=O)c1ccc(C)[nH]c1=O,-4.38%,13.2%,-8.05%,-3.99%,11.5%,-1.92%,11.9%,15.1%,10.3%,19.5%,-15.7%
O=C(CN1CC(n2cccn2)C1)NCCc1c[nH]c2ccccc12,-3.91%,-2.7%,143%,3.66%,2.69%,-0.924%,-4.13%,10.4%,0.99%,11%,7.61%
CC1CCc2nc(O)c(C(=O)NCCN(C)C)cc2C1 (configuration not stated),-6.34%,4%,-0.0231%,6.09%,1.38%,-6.51%,14.8%,-2.83%,1.06%,2.56%,-5.39%
CN(C)c1cc(CNC(=O)c2ccc(F)cc2F)ccn1,-4.79%,28.6%,-1.46%,10.4%,5.62%,-1.78%,8.11%,8.43%,5.83%,24.4%,-9.26%
